Growth data for 12 compounds are collected here from PubChem BioAssay (NCI).

Test systems include HCT-15 colon; HT29 colon; SNB-75 CNS; SNB-19 CNS; U251 CNS; PC-3 prostate; SK-MEL-5 melanoma; UACC-62 melanoma; LOX IMVI melanoma; SK-MEL-28 melanoma.
Holding throughout (assay): NCI-60 one-dose screen, 48 h (100 = growth as untreated, 0 = no growth, -100 = all killed)
What all share (conditions): 10 µM unless noted

The structures appear in SMILES notation. Several values for one entry are separate records, joined by “and”; a condition that tells them apart may be missing. Equal values may be shown once. About 83,000 compounds went through this panel and 20% of them were active in at least one assay; those are over-represented in the sample as a whole.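 96-well plates, one dose, 48 hours. Percent growth reported; active if below 10.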 Values without a mark were called inactive. Activity calls are given as the source filed them.

`N[C@@H](CCC(=O)CCl)C(=O)O`: the growth was 93.7% [20 µM] with HCT-15 colon; 94.2% [20 µM] in the experiment on HT29 colon; 66.9% [20 µM] with SNB-75 CNS; 93.4% [20 µM] in the experiment on SNB-19 CNS; 96.5% [20 µM] in the experiment with U251 CNS; 100% [20 µM] in the experiment on PC-3 prostate. The growth in the experiment with SK-MEL-5 melanoma was 101% [20 µM]; in the experiment with UACC-62 melanoma, 92.1% [20 µM]; in the experiment on LOX IMVI melanoma, 96.7% [20 µM]; in the experiment on SK-MEL-28 melanoma, 103% [20 µM].
As to `CC(C)COC(=O)Cc1ccccc1`, the growth in the experiment with HCT-15 colon is 109%; in the experiment on HT29 colon, 101%; with SNB-75 CNS, 99.9%; in the experiment with SNB-19 CNS, 109%; with U251 CNS, 101%; in the experiment on PC-3 prostate, 97.6%. Also, the growth in the experiment on SK-MEL-5 melanoma was 98.7%; in the experiment on UACC-62 melanoma it was 107%; in the experiment with LOX IMVI melanoma, 101%; in the experiment with SK-MEL-28 melanoma it was 112%.
Take `CCCn1cc2c3c(cccc31)[C@H]1C[C@@H](C)CN(C)[C@@H]1C2`: the growth in the experiment on HCT-15 colon is 84.1%; in the experiment with HT29 colon, 45%; with SNB-75 CNS it was 58.2%; in the experiment with SNB-19 CNS it was 91.2%; in the experiment on U251 CNS it was 86.7%; in the experiment on PC-3 prostate it was 72.3%. The growth in the experiment with SK-MEL-5 melanoma is 113%; with UACC-62 melanoma, 93.2%; in the experiment on LOX IMVI melanoma it was 88.5%; in the experiment with SK-MEL-28 melanoma, 97.7%.
For `COc1ccc(CN)cc1OC`, the growth in the experiment with HCT-15 colon is 103% and 100%; in the experiment on HT29 colon, 107%; with SNB-75 CNS, 113% and 93.3%; with SNB-19 CNS, 104% and 103%; in the experiment with U251 CNS, 112% and 97.6%; in the experiment on PC-3 prostate, 106% and 93.5%. Further, the growth with SK-MEL-5 melanoma is 115%; in the experiment on UACC-62 melanoma, 111% and 100%; with LOX IMVI melanoma, 98.2% and 94.2%; in the experiment with SK-MEL-28 melanoma, 110% and 116%.
In the case of `Cc1ccc(S(=O)(=O)n2cc([C@@]3(O)C[C@H](CSC#N)OC3=O)c3ccccc32)cc1`, the growth with HCT-15 colon is 70%; in the experiment on HT29 colon, 54.3%; with SNB-75 CNS it was 67.8%; with SNB-19 CNS it was 97.5%; in the experiment on U251 CNS it was 40.9%; in the experiment on PC-3 prostate, 78.5%. Also, the growth in the experiment with SK-MEL-5 melanoma was 66.6%; with UACC-62 melanoma, 76.3%; in the experiment on LOX IMVI melanoma, 49.4%; in the experiment with SK-MEL-28 melanoma, 96.2%.
Take `CCC(Br)(CC)C(=O)NC(N)=O`: the growth is 103% with HCT-15 colon; 108% in the experiment with HT29 colon; 86.1% with SNB-75 CNS; 104% in the experiment on SNB-19 CNS; 105% with U251 CNS; 91.4% in the experiment with PC-3 prostate. Further, the growth in the experiment with SK-MEL-5 melanoma was 99.2%; in the experiment on UACC-62 melanoma it was 100%; with LOX IMVI melanoma, 102%; in the experiment on SK-MEL-28 melanoma, 109%.
Consider `C[N+]12CCC34C5=CC(=O)C(=O)C=C5[N+]5(C)C(=O)CC6OCC=C(C1)C(CC32)C6C45` (stereo not given), for which the growth was 103% with HCT-15 colon; 104% in the experiment with HT29 colon; 109% with SNB-75 CNS; 104% with SNB-19 CNS; 104% in the experiment on U251 CNS; 106% with PC-3 prostate. In addition, the growth is 97.5% with SK-MEL-5 melanoma, 106% with UACC-62 melanoma, 118% with LOX IMVI melanoma and 108% with SK-MEL-28 melanoma.
On to `CC1(C)N(Nc2ccccc2)C(=O)C2CCCN21` (stereo not given), for which the growth in the experiment with HCT-15 colon is 44.5%; with HT29 colon it was 65.7%; in the experiment with SNB-75 CNS, 50.7%; in the experiment with SNB-19 CNS it was 95.4%; in the experiment on U251 CNS, 85.2%; with PC-3 prostate, 9.48% (active). Further, the growth in the experiment on SK-MEL-5 melanoma was 97.5%; in the experiment on UACC-62 melanoma it was 21.7%; in the experiment on LOX IMVI melanoma, 6.21% (active); with SK-MEL-28 melanoma, 79%.
With `O=c1[nH]c(=O)[nH]c(=O)[nH]1`, the growth with HCT-15 colon is 160%; with HT29 colon, 115%; in the experiment with SNB-75 CNS, 103%; in the experiment on SNB-19 CNS, 98.1%; in the experiment on U251 CNS, 132%; with PC-3 prostate, 148%. In addition, the growth in the experiment on SK-MEL-5 melanoma is 107%; with UACC-62 melanoma it was 113%; in the experiment with LOX IMVI melanoma, 129%; in the experiment with SK-MEL-28 melanoma it was 135%.
For the compound `CC[C@H](C)[C@H](NC(=O)c1cnccn1)C(=O)N(C)[C@H](C[C@@H](OC(C)=O)c1nc(C(=O)N[C@@H](Cc2ccccc2)C[C@H](C)C(=O)OC)cs1)C(C)C`, the growth in the experiment on HCT-15 colon is 6.99% (active); with HT29 colon, -5.79% (active); with SNB-75 CNS, 15%; with SNB-19 CNS it was 31.9%; with U251 CNS, 10.3%; in the experiment with PC-3 prostate, 21.7%. Moreover, the growth with SK-MEL-5 melanoma was 0.869% (active); in the experiment with UACC-62 melanoma, 34.2%; in the experiment on LOX IMVI melanoma, 17.5%; in the experiment on SK-MEL-28 melanoma it was 59.2%.
Turning to `CNC(=O)Oc1ccc(Cl)cc1SSc1cc(Cl)ccc1OC(=O)NC`, the growth is 72.7% in the experiment with HCT-15 colon; 106% in the experiment with HT29 colon; 86.8% in the experiment on SNB-75 CNS; 86.8% in the experiment with SNB-19 CNS; 52.7% in the experiment on U251 CNS; 73% in the experiment on PC-3 prostate. For the same compound, the growth with SK-MEL-5 melanoma is 43.4%; in the experiment with UACC-62 melanoma, 49.7%; in the experiment with LOX IMVI melanoma, 85.8%; in the experiment with SK-MEL-28 melanoma, 82%.
As to `COC(=O)CCP(CCC(=O)OC)c1ccccc1`, the growth with HCT-15 colon was 106%; with HT29 colon, 106%; with SNB-75 CNS it was 89.5%; in the experiment with SNB-19 CNS, 119%; in the experiment with U251 CNS it was 99.3%; in the experiment on PC-3 prostate it was 99.9%. Also, the growth with SK-MEL-5 melanoma is 103%; in the experiment with UACC-62 melanoma it was 97.9%; in the experiment with LOX IMVI melanoma it was 100%; with SK-MEL-28 melanoma, 103%.
